About 83,000 compounds went through this panel and 20% of them were active in at least one assay; those are over-represented in the sample as a whole.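 48-hour exposure, single concentration, 96-well plates; percent growth endpoint where 0 means no net growth. Active: below 10.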 A number with no mark means an inactive call. Activity calls are given as the source filed them.
Experiments:
Experiment in all cases: NCI-60 one-dose screen, 48 h (100 = growth as untreated, 0 = no growth, -100 = all killed)
Conditions in all cases: 10 µM unless noted
NCI-H23 lung = test system: NCI-H23 lung
NCI-H226 lung = test system: NCI-H226 lung
NCI-H322M lung = test system: NCI-H322M lung
HOP-62 NSCLC = test system: HOP-62 NSCLC
NCI-H460 lung = test system: NCI-H460 lung
HOP-92 NSCLC = test system: HOP-92 NSCLC
NCI-H522 lung = test system: NCI-H522 lung
A549/ATCC NSCLC = test system: A549/ATCC NSCLC
786-0 renal = test system: 786-0 renal
COLO 205 colon = test system: COLO 205 colon

| Compound | growth (NCI-H23 lung) | growth (NCI-H226 lung) [%] | growth (NCI-H322M lung) [%] | growth (HOP-62 NSCLC) [%] | growth (NCI-H460 lung) | growth (HOP-92 NSCLC) | growth (NCI-H522 lung) | growth (A549/ATCC NSCLC) [%] | growth (786-0 renal) [%] | growth (COLO 205 colon) |
| --- | --- | --- | --- | --- | --- | --- | --- | --- | --- | --- |
| CCc1ccc(C(c2ccc(CC)cc2)C(Cl)(Cl)CCl)cc1 | 92.8% | 101 | 110 | 99.1 | 98.8% | 55.2% | 83% | 149 | 84 | 100% |
| O=C(O)c1cccnc1Br | 98.1% | 99.8 | 112 | 96.2 | 113% | 115% | 84.8% | 101 | 90.2 | 115% |
| CC(=O)OC1Oc2cc(C)c(C)cc2-c2oc(=O)c(-c3cc4ccc(N(C)C)cc4oc3=O)cc21 (stereo not given) | 46.9% | 59.2 | 78.9 | 82 | 65.4% | 77.8% | 60.5% | 70.5 | 74.1 | 96.4% |
| COc1ccc2c(c1)C(=O)/C(=C/c1cccc(OCC(=O)Nc3nc4c(s3)CCCC4)c1)O2 | -48.9% (active) | 101 | 82.5 | 99.3 | 71.3% | -74.8% (active) | -50.3% (active) | 54.6 | 63.3 | -3.43% (active) |
| COc1ccc(-c2cc(=O)[nH]c3c(OC)c4ccccc4c(OC)c23)cc1 | 19.2% | 39.9 | 41.8 | 36.8 | 8.71% (active) | 73.9% | -17.2% (active) | 23.6 | 34.5 | -58.8% (active) |
| c1ccc2sc(SCCCn3ccnc3)nc2c1 | 81.4% | 74.8 | 98.7 | 99.7 | 97.8% | 78.9% | 50.4% | 74.9 | 104 | 98.2% |
| O=C1c2ccccc2-c2nccc3cc(Cl)nc1c23 | -62.3% (active) | 48.2 | 95.7 | 47.6 | 40.2% | 21.2% | -75.9% (active) | 73 | 71.1 | 54.7% |
